Bioassay records deposited in PubChem BioAssay by several laboratories.
Rows were chosen to be rich in hits. Some 2.3% of all compounds tested hit in one or more screens of this group.
ADAM10 inh: inhibits human ADAM10; recombinant ADAM10, EDANS/DABCYL FRET peptide cleavage, 3 h; inhibition, % at 7 µM; 0.62% of 370,000 active;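 active = inhibition above a per-campaign cutoff equal to the mean of compounds falling between control-based bounds plus 3 SD, cut at about 20% in these data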
ADAM17 inh: inhibitors of human ADAM17 | P78536 | recombinant ADAM17, EDANS/DABCYL FRET peptide cleavage | inhibition, % at 6.95 µM | 0.83% of 370,000 active | AID 720648;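 active = inhibition above the mean of compounds lying between control limits plus 3 SD, set per campaign, cut at about 8.5% in these data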
V-ATPase pHluor: yeast V-ATPase proton transport regulation by pHLuorin. S. cerevisiae, pHLuorin cytosolic pH fluorescence. response, % at 10 µM. 0.37% of 350,000 active. AID 504577; in the data active = response mostly above about 7.3%, no sharp cut-off; inactive = mostly below about 5.4%; also: actives read high
KLK7 zymogen act: proKLK7 (human) activation, primary screen; 0.9% of 370,000 active; activation, % at 7 µM; purified proKLK7, EDANS-DABCYL substrate fluorescence; 100% is mature enzyme control, 0% vehicle; AID 652039; P49862;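 active = activation above the mean of all tested compounds plus 3 SD, computed per campaign excluding outliers beyond control limits, cut at about 13% in these data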
Target sequence (P49862 whole entry, looked up): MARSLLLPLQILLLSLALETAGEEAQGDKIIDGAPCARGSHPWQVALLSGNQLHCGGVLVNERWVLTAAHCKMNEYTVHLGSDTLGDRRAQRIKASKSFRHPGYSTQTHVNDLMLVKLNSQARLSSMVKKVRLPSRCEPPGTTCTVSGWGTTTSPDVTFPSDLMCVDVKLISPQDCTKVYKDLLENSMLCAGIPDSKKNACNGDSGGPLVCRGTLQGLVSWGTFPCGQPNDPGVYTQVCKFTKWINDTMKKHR
ADAM10 confirm: confirmation of inhibitors of human ADAM10 | 1% of 2,100 active | shares compounds with ADAM10 inh | ADAM10 QFRET peptide cleavage, EDANS fluorescence | inhibition, % at 6.95 µM;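 active = inhibition above about 20% chosen separately for each screening run, limit read from the data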
ADAM17 counter: counter-screen for ADAM10 exosite inhibitors: inhibitors of human ADAM17 | shares compounds with ADAM10 inh | ADAM17 QFRET peptide cleavage, EDANS fluorescence | inhibition, % at 6.95 µM | 0.5% of 2,100 active;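 active = mean triplicate inhibition above the solvent-only control wells' mean plus 3 SD, cut at about 12% in these data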
ADAM10 counter: counter-screen for ADAM17 exosite inhibitors: inhibitors of human ADAM10; shares compounds with ADAM17 inh; recombinant ADAM10, EDANS/DABCYL FRET peptide cleavage, 3 h; inhibition, % at 6.95 µM; 47% of 2,900 active;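 active = mean inhibition over the triplicate runs exceeds the activity threshold set in the earlier primary screen, cut at about 20% in these data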
ADAM17 confirm: confirmation of inhibitors of human ADAM17 | inhibition, % at 6.95 µM | shares compounds with ADAM17 inh | recombinant ADAM17, EDANS/DABCYL QFRET peptide cleavage | 65% of 2,900 active;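 active = mean inhibition across replicates above the hit cutoff set in the primary screen, cut at about 8.5% in these data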
Of the large screens only hits and unclear results are named; the others gave an inactive call (follow-up assays come after a bar, where shown).

CCC(c1nnnn1-c1ccc(OC)cc1)N1CCC2(CC1)C(=O)NCN2c1ccccc1 (configuration not stated)	none (no result: V-ATPase pHluor)
Cc1cccc(N2C(=O)/C(=C/c3ccc(CN(CCC#N)S(C)(=O)=O)o3)C(=O)NC2=S)c1	ADAM17 inh 9.1 | ADAM10 counter inactive | ADAM17 confirm inactive
COc1ccc(OC)c(NP(=O)(Oc2ccc(Cl)cc2)Oc2ccc(Cl)cc2)c1	none
COC(=O)C1=C(c2ccc(-c3ccccc3)c(F)c2)C[C@@H]2CC[C@H]1N2C(=O)NCCOc1ccccc1	ADAM10 inh 38, ADAM17 inh 18 | ADAM10 confirm inactive | ADAM17 counter inactive | ADAM10 counter 38 | ADAM17 confirm 19
CC(C)c1ccc(C(c2c(O)c3ccccc3oc2=O)c2c(O)c3ccccc3oc2=O)cc1	ADAM10 inh 23, ADAM17 inh 9.6 | ADAM10 confirm inactive | ADAM17 counter inactive | ADAM10 counter 34 | ADAM17 confirm 23
CC(c1ccccc1)n1cncc1C(=O)O (configuration not stated)	ADAM17 inh 9.4 | ADAM10 counter inactive | ADAM17 confirm 11
COc1ccc(-n2nnnc2C(CCc2ccccc2)N2CCC3(CC2)C(=O)NCN3c2ccccc2)cc1 (configuration not stated)	ADAM10 inh 28, ADAM17 inh 12 (no result: V-ATPase pHluor) | ADAM10 confirm inactive | ADAM17 counter inactive | ADAM10 counter 33 | ADAM17 confirm 18
COc1ccc(-n2c(-c3ccccc3F)nc3ccccc3c2=O)cc1	none
Oc1ccc(O)c2c1C1(Cl)C(Cl)=C(Cl)C2(Cl)C1(Cl)Cl	ADAM10 inh 41, ADAM17 inh 15 | ADAM10 confirm inactive | ADAM17 counter inactive | ADAM10 counter 29 | ADAM17 confirm 14
CC1=CC(C)CC(C)OC(=O)CC(c2ccc(O)cc2)NC(=O)C(Cc2c(Br)[nH]c3ccccc23)N(C)C(=O)C(C)NC(=O)C(C)C1 (configuration not stated)	ADAM10 inh 25, ADAM17 inh 8.9 | ADAM10 confirm inactive | ADAM17 counter inactive | ADAM10 counter 30 | ADAM17 confirm 18
COC(=O)C1=C(c2ccc(F)cc2OCc2ccccc2)C[C@@H]2CC[C@H]1N2C(=O)NCc1ccc(F)cc1	none
COc1ccc(OC)c(NP(=O)(Oc2ccccc2)Oc2ccccc2)c1	ADAM10 inh 32, ADAM17 inh 10 | ADAM10 confirm inactive | ADAM17 counter inactive | ADAM10 counter inactive | ADAM17 confirm inactive
CC(C)c1ccc(-n2c(O)c(C=NC(CCS(C)=O)C(=O)O)c(=O)[nH]c2=S)cc1 (configuration not stated)	ADAM17 inh 9.2 | ADAM10 counter inactive | ADAM17 confirm inactive
COC(=O)C1=C(c2ccc(F)cc2OCc2ccccc2)C[C@@H]2CC[C@H]1N2C(=O)NCc1ccc([N+](=O)[O-])cc1	ADAM17 inh 9.0 | ADAM10 counter 30 | ADAM17 confirm 20
CSCCC(c1nnnn1Cc1ccccc1)N1CCC2(CC1)C(=O)NCN2c1ccccc1 (configuration not stated)	ADAM17 inh 11 (no result: V-ATPase pHluor) | ADAM10 counter inactive | ADAM17 confirm inactive
Oc1ccccc1Cl	none
CC(=O)O[C@H]1C[C@@H]2OC3C=C(C)CCC3(C)[C@@]1(C)[C@@]21CO1 (some centres not stated)	none
NC(C(=O)O)c1cc(=O)[nH]o1 (configuration not stated)	none
COc1ccc(NP(=O)(Oc2ccc(Cl)cc2)Oc2ccc(Cl)cc2)cc1OC	ADAM10 inh 23, ADAM17 inh 12 | ADAM10 confirm inactive | ADAM17 counter inactive | ADAM10 counter 41 | ADAM17 confirm 17
C=C[C@H]1CN2CC[C@H]1C[C@@H]2[C@@H](O)c1ccnc2ccccc12	none
COC(=O)C1=C(c2ccc(F)cc2F)C[C@@H]2CC[C@H]1N2C(=O)NC(C)C	none (no result: ADAM10 inh, ADAM17 inh, KLK7 zymogen act)
COc1ccc(C(=O)Oc2cccc3cccnc23)cc1S(=O)(=O)N1CCOCC1	none
